# A selection: hits, their analogues and other compounds. The true share with any hit is near 21%.
# RORg inh: inhibitors of mouse ROR gamma transcriptional activity. 310,000 tested, 5.4% active. Drosophila S2 Gal4-RORgamma UAS-luciferase reporter, 20 h. Potency, µM (top dose mostly 53.6 µM), actives largely listed as inhibitors; note: nearly all actives have a fitted effect of over 60% in size
# Target sequence (P51450 whole entry, looked up, the tested form may be a part): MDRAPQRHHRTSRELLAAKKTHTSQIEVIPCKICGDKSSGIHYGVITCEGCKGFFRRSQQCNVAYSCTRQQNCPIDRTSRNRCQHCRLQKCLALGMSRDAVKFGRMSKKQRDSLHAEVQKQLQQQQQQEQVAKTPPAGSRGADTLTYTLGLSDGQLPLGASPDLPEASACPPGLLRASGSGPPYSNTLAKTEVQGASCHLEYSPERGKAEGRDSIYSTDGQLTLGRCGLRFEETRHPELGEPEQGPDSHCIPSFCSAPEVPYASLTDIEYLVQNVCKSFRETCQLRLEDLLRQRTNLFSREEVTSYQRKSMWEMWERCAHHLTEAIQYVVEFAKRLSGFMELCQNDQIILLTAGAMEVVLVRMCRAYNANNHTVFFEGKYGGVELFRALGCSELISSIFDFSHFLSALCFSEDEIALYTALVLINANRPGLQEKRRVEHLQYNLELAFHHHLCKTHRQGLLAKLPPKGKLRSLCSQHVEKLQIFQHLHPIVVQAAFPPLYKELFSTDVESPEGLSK
#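 Drosophila Schneider cells stably carrying a metallothionein-driven Gal4 DBD–ROR gamma fusion and a UAS-Photinus luciferase reporter were exposed to compound for 1 hr, then induced with copper sulfate (700 uM final) for 20 hr at ambient temperature before luminescence reading.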
# IL1B secr inh: inflammasome signaling inhibition, IL-1 beta readout | THP-1 LPS/ATP IL-1B secretion, AlphaLISA, 16 h; stronger effect = lower value | activity change, % at 57.5 µM | 360,000 tested, 4.7% active; in the data active = activity change below about -50%; inconclusive = mostly about -30% to -49%
#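 THP-1 cells pretreated 1 hr with compounds (up to 57.5 uM final), then stimulated with LPS (250 ng/mL final) plus ATP (1.25 mM final); secreted IL-1B measured by AlphaLISA after 16 hr, decreased signal indicating inhibition.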
# ELG1 DNA repair: blocks ELG1-dependent DNA repair in HEK293T cells. HEK293T ELG1-luciferase reporter, luminescence, 16 h; DNA damage induced by 5-fluorouridine. Potency, µM (top dose mostly 46.1 µM), actives largely listed as inhibitors. 330,000 tested, 2.3% active. AID 504467; note: nearly all actives have a fitted effect of over 55% in size
#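 Quantitative HTS, concentration-response format. 2,000 cells/well co-treated with 5-fluorouridine and compound, 16 hr in 5% CO2 at 37 °C; ONE-Glo luminescence read after 30 min.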
# Gal4-VP16 FLuc: Gal4-VP16 reporter inhibition counter-screen. Drosophila S2 Gal4-VP16 UAS-luciferase, luminescence, 20 h. Potency, µM (series often up to 53.6 µM), actives largely listed as inhibitors. 310,000 tested, 3.5% active. AID 2546;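 note: Gal4-VP16 expression switched on by copper sulfate through the metallothionein promoter; nearly all actives have a fitted effect of over 50% in size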
# DT40 TDP1 CPT: DT40-hTDP1 cell growth loss with CPT. chicken DT40 Tdp1-/-;hTDP1 cells + 20 nM CPT, ATP luminescence, 48 h. Potency, µM (highest dose often 46.2 µM), usual class: inhibitors. 420,000 tested, 12% active. AID 686979; note: nearly all actives have a fitted effect of over 55% in size
#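 Chicken DT40 Tdp1-/- cells stably complemented with human TDP1 were seeded at 400 cells/well in medium containing 20 nM camptothecin, exposed to pin-transferred compounds, and grown at 37 °C for at least 48 hr. Viability was read as ATP luminescence.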
# TDP1 cell noCPT: qHTS for Inhibitors of human tyrosyl-DNA phosphodiesterase 1 (TDP1): qHTS in cells in absence of CPT. DT40 Tdp1-/- hTDP1 cells, no CPT, ATP luminescence, 48 h. Potency, µM (titrated, usually from 46.2 µM), usual class: inhibitors. AID 686978, 2013. 420,000 tested, 15% active; note: nearly all actives have a fitted effect of over 55% in size
#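 Cells were dispensed at 400 per well, compounds added by pin tool, plates incubated ≥48 hr at 37 °C, then CellTiter-Glo added for 30 min at room temperature before luminescence reading. Line: DT40 Tdp1-/- complemented with hTDP1; camptothecin omitted.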
# A number is an active result; – = inactive; ? = inconclusive; · = not tested or not shown; ! = not confirmed by another sample; [ ] = remark or other dose. Unless noted, calls come from the whole dose curve; as a rule, active = well fitted curve in the direction sought with a large enough effect; inconclusive = small, poorly fitted or top-dose-only effect, or another doubt; inactive = no such curve, though single readings can be large; an effect the other way counts as inactive or inconclusive.
SMILES,RORg inh,IL1B secr inh,ELG1 DNA repair,Gal4-VP16 FLuc,DT40 TDP1 CPT,TDP1 cell noCPT
Cc1ccc(-c2nsc(NC(=O)c3oc4cc(C)c(Cl)cc4c3C)n2)cc1,·,·,·,·,–,–
CCN(CC)CCNC(=O)c1cc(-c2ccc(Br)s2)nc2ccccc12,–,?,?,–,18µM,18µM
Cc1ccc(OCC(=O)Nc2cc(C(=O)O)cc(C(=O)O)c2)cc1C,–,–,–,–,6.5µM,?
COC(=O)CN1C(=O)C(C)(C)c2cc(S(=O)(=O)Nc3ccc(C(C)C)cc3)ccc21,·,·,·,·,–,–
CN1CCN(C(=O)c2ccccc2NC(=O)c2sc3ccccc3c2Cl)CC1,·,–,–,·,?,?
Cc1ccc(C(=O)CC(C(=O)O)P(=O)(c2ccccc2)c2ccccc2)cc1 (stereo unspecified),–,–,–,–,–,–
O=C1c2ccccc2C(c2nnnn2-c2ccc3c(c2)OCCO3)N1Cc1ccccc1 (stereo unspecified),·,–,·,·,?,?
CCN(C(=O)COC(=O)c1cc(-c2cccs2)nc2ccccc12)C1CCS(=O)(=O)C1 (stereo unspecified),–,-54,–,–,–,–
Cc1ccc(CNC(=O)C2CCN(c3nc(C)cc(C)n3)CC2)cc1,·,–,·,·,–,–
COc1cc(Nc2nc(SCc3ccccc3F)nc3ccccc23)cc(OC)c1,·,·,·,·,?,18µM
O=C(O)C1Oc2ccccc2C1c1ccccc1 (stereo unspecified),·,–,·,·,–,–
Cc1ccc(C2N(c3ccc(Cl)cc3)C(=O)N3CCCN23)cc1 (stereo unspecified),–,–,–,–,?,15µM
CN1CCC(N(C)C(=O)c2ccc(Cl)c(S(=O)(=O)N3CCOCC3)c2)CC1,·,–,–,·,–,–
CCC(C)C(N)C(=O)NC(CC(N)=O)C(=O)NC(CC(C)C)C(=O)NC(CCCCN)C(=O)NC(C)C(=O)NC(CC(C)C)C(=O)NC(C)C(=O)NC(C)C(=O)NC(CC(C)C)C(=O)NC(C)C(=O)NC(CCCCN)C(=O)NC(CCCCN)C(=O)NC(C(=O)NC(CC(C)C)C(N)=O)C(C)CC (stereo unspecified),?,·,·,18µM,·,·
O=C(OC(C(=O)Nc1cc(Cl)cc(Cl)c1)c1ccccc1)C1=COCCO1 (stereo unspecified),–,-50.9,–,–,?,18.4µM
COC(=O)c1cc(C#N)c(NCc2ccccc2)nc1C,–,–,–,–,?,16µM
N#Cc1ccsc1NC(=O)c1ccc(Cl)c([N+](=O)[O-])c1,–,?,?,–,2.9µM,2.3µM
O=C(Nc1ccc(Cl)cc1)c1ccc2c(c1)N(Cc1ccccc1)CCS2,·,·,·,·,15µM,?
COc1ccc(/C(C)=N/NC(=O)CNC(=O)c2cccs2)cc1OC,–,–,–,–,–,–
O=C(Nc1ccccc1Cl)c1ccc(-n2cccn2)c([N+](=O)[O-])c1,–,-83,?,–,–,–
COCn1c(-c2ccc(OC)cc2)nc2ccccc21,?,–,?,–,–,–
CC(=O)Nc1sc(C)c(C)c1C(=O)OCCOc1ccccc1,?,–,?,–,–,?
Cc1c(NC(=O)c2ccc(S(=O)(=O)N(C)C)cc2)cccc1-n1cnnn1,·,–,–,·,–,?
CCN(CC)CCNC(=O)c1ccc2c(=O)n3nc(Nc4cccc(Cl)c4C)sc3nc2c1,·,·,·,·,4.6µM,2.6µM
COc1ccc(CNC(=O)C2Cc3c(-c4cccc(F)c4)ccnc3O2)cc1OC (stereo unspecified),·,–,·,·,8.2µM,?
SMILES,RORg inh,IL1B secr inh,ELG1 DNA repair,Gal4-VP16 FLuc,DT40 TDP1 CPT,TDP1 cell noCPT
CCN(CC)C(=S)NC(=O)Cc1ccccc1,6.31µM,–,–,?,–,–
CCn1c(SCC(=O)Nc2ccccc2N2CCCCC2)nc2c1c(=O)n(C)c(=O)n2C,–,–,18µM,–,18µM,16µM
CCc1ccc(NC(=O)CSc2nc3n[nH]c(C)c3c(=N)n2-c2cccc(OC)c2)cc1,–,–,10µM,–,18µM,26µM
C[C@H](NC(=O)c1[nH]cnc1C(=O)N[C@H](C)c1ccccc1)c1ccccc1,·,–,–,·,?,?
Cc1ccc(S(=O)(=O)NCC(=O)OCC(=O)N2CCN(C(=O)c3ccco3)CC2)cc1C,·,–,–,·,–,–
O=C1CCCC[C@@H](CO)[C@H](O)C[C@H](c2ccccc2)O1,·,–,·,·,–,–
Cn1c(=O)c2cc(S(=O)(=O)NC(C(=O)Nc3cccc(F)c3)c3ccccc3)ccc2n(C)c1=O (stereo unspecified),–,–,–,–,?,?
CCOc1ccc(NC(=O)C(Cc2ccccc2)N2C(=O)c3cccc4cccc(c34)C2=O)cc1 (stereo unspecified),–,–,?,?,11.6µM,8.2µM
O=C1CCC/C=C\C[C@@H](CC(=O)N(CCO)Cc2ccccc2)C(=O)N[C@H](c2ccccc2)CO1,·,–,–,·,–,–
CCOc1cccc2c1OC(c1cc(OC)c(OC)c(OC)c1)N1N=C(c3ccc(C)o3)CC21 (stereo unspecified),?,?,?,?,?,26µM
C[C@@H]1C(=O)O[C@@H]2C[C@]34[C@H]5C[C@@H](C(C)(C)C)[C@@]36[C@@H](OC(=O)[C@@H]6O)O[C@@]4(C(=O)O5)[C@@]12O,–,·,·,–,·,·
CC1=CNC(=O)CC(C)(C)C1,·,–,·,·,–,–
O=C(O)c1ccc(CSc2nnnn2-c2ccc(F)cc2)cc1,–,–,–,–,–,–
COc1cccc(/C=C2\SC(=S)N(CCC(=O)NCCc3ccc(O)cc3)C2=O)c1,–,-85,–,–,18µM,?
COc1ccc(CN2C(=O)CCC2(C)c2nnnn2Cc2ccccc2)cc1 (stereo unspecified),·,–,·,·,–,–
S=c1[nH]nc(-c2ccc(Br)cc2)n1-c1ccc2c(c1)OCCO2,0.4µM,–,–,–,?,18µM
Clc1cccc(CNc2ccn3nc(-c4ccc(OCCN5CCOCC5)cc4)cc3n2)c1,·,–,·,·,8.2µM,12µM
Cc1cccc(C)c1NC(=O)C(c1ccccc1OC(F)(F)F)N1CCN(C/C=C/c2ccccc2)CC1 (stereo unspecified),·,?,·,·,16µM,15µM
Cc1oc2ncnc(N3CCOCC3)c2c1C(=O)N1CCN(c2cccc(C(F)(F)F)c2)CC1,·,·,·,·,?,–
Cc1cc(C)c(NC(=O)CSCc2c(C)noc2C)c(Cl)c1,·,?,–,·,–,–
CCOC(=O)c1c(NC(=O)COc2ccccc2OCC)sc2c1CC(C)(C)NC2(C)C,·,-106,–,·,6.5µM,5.8µM
CC(O)(c1ccc(F)c(F)c1)c1nc(-c2cccc(F)c2)cs1 (stereo unspecified),·,–,·,·,?,?
CCOC(=O)c1ccc(N2C(=O)c3n[nH]c(-c4cccs4)c3C2c2cccc(F)c2)cc1 (stereo unspecified),·,·,·,·,?,18µM
CCN(CC)C(=O)Nc1ccc(OC[C@H](O)CNC(C)(C)C)c(C(C)=O)c1,–,·,·,–,·,·
O=C(CSc1n[nH]c(-c2ccc(F)cc2)n1)NCCc1ccccc1,·,·,·,·,–,?
CC1=CC(=O)N(c2cccc3c(N4C(=O)C=C(C)C4=O)cccc23)C1=O,·,-81,·,·,1.8µM,2.9µM

# Source: PubChem BioAssay
